# MITF inh = human MITF inhibition, primary screen; AlphaScreen MITF homodimerization, bead proximity signal; inhibition, % at 2.6 µM; hit rate 0.91% among 650,000; AID 1259374; in the data active = inhibition above about 50%;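 also: 0% = vehicle wells with protein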
# GPR151 activ = activators of human GPR151. Q8TDV0. PathHunter beta-arrestin GPR151 cells, luminescence. hit rate 1% among 650,000. AID 1508602. activation, % at 11.2 µM; in the data active = activation above about 4.9%;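 also: 0% = median of compound wells and 100% = cells with positive control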
# FBW7 activator = activators of human E3 ligase FBW7. Q969H0. AlphaScreen FBW7–phospho-cyclin E peptide binding, activator screen. normalized activity (activation), % at 26.1 µM. hit rate 0.13% among 650,000. AID 1259310; in the data active = normalized activity above about 1.9%;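 also: purified mutant Fbw7 with reduced substrate affinity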
# Target sequence (Q969H0 whole entry, looked up): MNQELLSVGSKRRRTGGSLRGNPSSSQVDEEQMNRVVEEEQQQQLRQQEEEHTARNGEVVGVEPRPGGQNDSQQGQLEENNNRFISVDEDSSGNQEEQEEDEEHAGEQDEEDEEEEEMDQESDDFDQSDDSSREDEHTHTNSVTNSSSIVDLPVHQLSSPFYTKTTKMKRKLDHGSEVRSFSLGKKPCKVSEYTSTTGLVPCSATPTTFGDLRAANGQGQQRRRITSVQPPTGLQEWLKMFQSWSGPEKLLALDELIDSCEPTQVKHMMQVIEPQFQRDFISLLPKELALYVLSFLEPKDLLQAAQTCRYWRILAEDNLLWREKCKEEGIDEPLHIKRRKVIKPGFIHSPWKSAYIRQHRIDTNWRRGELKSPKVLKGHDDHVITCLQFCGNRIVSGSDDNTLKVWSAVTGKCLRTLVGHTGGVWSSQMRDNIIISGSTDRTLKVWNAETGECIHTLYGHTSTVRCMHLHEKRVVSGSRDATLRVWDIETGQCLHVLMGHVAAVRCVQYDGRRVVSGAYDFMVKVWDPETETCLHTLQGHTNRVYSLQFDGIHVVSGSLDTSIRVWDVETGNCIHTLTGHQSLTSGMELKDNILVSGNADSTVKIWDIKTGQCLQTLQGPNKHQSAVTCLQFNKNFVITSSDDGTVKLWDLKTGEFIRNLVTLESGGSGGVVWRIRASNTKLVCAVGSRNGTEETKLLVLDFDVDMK
# TEAD-YAP block = TEAD-YAP interaction inhibition; AID 1259422; inhibition, % at 9.12 µM; hit rate 1.4% among 640,000; HEK-TIYL cells, TEAD-Gal4/YAP UAS-luciferase luminescence; in the data active = inhibition above about 32%;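 also: 0% = median of test compound wells and 100% = reference inhibitor wells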
# MITF inh conf = human MITF inhibition, confirmation; hit rate 16% among 4,700; inhibition, % at 2.6 µM; AID 1259372; shares compounds with MITF inh; AlphaScreen MITF homodimerization, biotin/His-MITF beads;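 active = inhibition above a cutoff derived from the DMSO control wells, cut at about 28% in these data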;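 also: 0% = MITF dimer wells with DMSO only; inhibitors lower the bead chemiluminescence by keeping MITF from dimerizing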
# AlphaScreen DR = optically interferes with AlphaScreen signal in dose response; hit rate 6% among 480; IC50, µM; shares compounds with MITF inh; AlphaScreen optical interference counterscreen, cell-free; call rule not given here
# AS interf ctr = AlphaScreen optical interference, counter-screen. shares compounds with MITF inh. LysRS AlphaScreen counterscreen, signal interference, triplicate. inhibition, % at 2.6 µM. hit rate 7.6% among 4,700. AID 1259376;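 active = inhibition above a cutoff derived from the DMSO control wells, cut at about 30% in these data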
# Numbers without * were called inactive; . = no result shown. An excerpt weighted towards active compounds, which were near 3.5% of everything screened.
SMILES,MITF inh,GPR151 activ,FBW7 activator,TEAD-YAP block,MITF inh conf,AS interf ctr,others
CN(C)CCCN(CCCN(C)C)Cc1ccc(Br)cc1,53.8*,0.1,0.1,2.5,-0.7,8.0,
c1ccc(-c2nc(NCCCN3CCOCC3)cc(-c3ccncc3)n2)cc1,5.3,-1.9,-0.2,10.3,.,.,
CN1CCN(c2ccc(-c3nc4ccc(C(=O)NC5CCN(Cc6ccccc6)CC5)cc4s3)cc2)CC1,10.4,-1.3,-0.1,11.2,.,.,
C=CCc1cc(C)ccc1OCCCNCCOC,57.9*,-1.0,-0.1,-1.2,-11.2,-7.0,
CC(=O)CC(=O)c1c(C)cc(C)cc1C,10.1,-0.3,1.3,1.5,.,.,
Cc1ccsc1CN1CCN(Cc2ccc3c(c2)OCO3)CC1,55.7*,0.3,-0.1,0.3,2.1,5.4,
COc1ccc(OC)c(/C=N/NC(=O)CCn2nnc3ccccc32)c1,-6.2,0.0,-0.1,7.9,.,.,
COC(=O)C1=C(C)n2nnnc2NC1c1cc2ccccc2o1 (configuration not stated),77.0*,0.8,0.1,10.9,9.9,17.7,
CC(Sc1ncccn1)C(=O)NN=C1CCCCC1 (configuration not stated),10.3,-0.7,0.2,-1.9,.,.,
C=CCNCCOCCOc1cccc(Br)c1,60.5*,-0.8,-0.1,-0.1,2.2,4.3,
O=C(c1ccccc1)c1cccn1CC(=O)N1CCCC1,7.0,0.5,0.2,-0.1,.,.,
CN(C)C(CNCC(=O)Nc1ccc2c(c1)CCC2)c1ccccc1 (configuration not stated),45.9,-1.5,-0.4,-1.9,.,.,
Cc1ccc(OCC(=O)O/N=C(\N)c2ccc(Br)cc2)cc1,18.0,-0.4,0.1,2.1,.,.,
O=C(C(c1ccccc1)c1ccccc1)N1CCN(Cc2ccncc2)CC1,62.4*,-0.7,0.1,4.2,-8.3,-9.8,
CC(C)c1ccc(NC(=O)CNCC(c2ccccc2)N(C)C)cc1 (configuration not stated),64.9*,-0.5,-0.2,2.0,-0.1,-0.5,
O=[N+]([O-])c1ccccc1CN1CCN(Cc2ccco2)CC1,53.6*,-0.5,0.1,-6.7,6.6,14.8,
Clc1ccc(N2CCN(Cc3cccnc3)CC2)cc1,51.8*,-0.5,-0.1,-3.0,-2.3,8.0,
C/C(=N\Nc1ccc([N+](=O)[O-])cc1)c1ccc(Br)s1,-9.5,-0.3,0.2,2.5,.,.,
Cc1cccc(-n2c(SCC(=O)Nc3nccs3)nnc2-c2cccnc2)c1C,-24.3,-0.8,-0.2,-1.1,.,.,
CCN1CCN(C(C)C(=O)NC(c2ccccc2)c2ccccc2)CC1 (configuration not stated),60.9*,-0.1,0.4,-5.5,10.7,13.6,
O=C(OC1CCOC1=O)c1cc(-c2ccco2)nc2ccccc12 (configuration not stated),74.8*,0.1,-0.3,-10.7,76.4*,3.2,AlphaScreen DR=>7.22
O=C(NCCCn1ccnc1)c1ccc(OC2CCN(CCc3ccccc3)CC2)cc1,68.5*,3.8,0.1,0.9,-1.4,-5.5,
Cc1ccc2oc(-c3ccc4c(c3)C(=O)N(C)C4=O)nc2c1,7.9,-0.1,0.3,9.3,.,.,
O=C(Cc1noc2ccccc12)N1CCN(c2ccc(-c3ccccn3)nn2)CC1,125.8*,-2.6,-1.5,21.0,112.0*,100.6*,
O=C(O)c1cc(-c2ccco2)nc2ccccc12,54.5*,3.6,-0.1,10.9,56.6*,18.4,AlphaScreen DR=>7.59
SMILES,MITF inh,GPR151 activ,FBW7 activator,TEAD-YAP block,MITF inh conf,AS interf ctr,others
Cc1ccc(NC(=O)C2CC3CCCN3C23C(=O)N(C)c2ccccc23)cc1C (configuration not stated),-22.4,-0.1,-0.1,6.5,.,.,
COC(=O)c1ccc(NC(=O)COc2cccc(C)c2C)cc1,8.1,1.3,0.3,7.1,.,.,
COc1cccc(CN2CCN(C3CCCCC3)CC2)c1,60.3*,-0.4,0.1,5.8,-12.0,-4.3,
CC(=O)Nc1ccc(C(=O)CN2C(=O)NC3(CCc4ccccc4C3)C2=O)cc1 (configuration not stated),11.8,-0.7,0.2,3.8,.,.,
O=C(/C=C/c1cccc([N+](=O)[O-])c1)Nc1nc2ccccc2s1,-3.2,-1.1,0.0,-7.6,.,.,
Cc1nc2nc[nH]n2c(=O)c1NS(=O)(=O)c1ccccc1,-2.9,-0.7,-0.1,-5.0,.,.,
